# Measurements as given in the supplement of paper PMC10732440.
# ± gives the standard deviation of the averaged measurements.
# System: Caenorhabditis elegans N2 infected with Nematocida parisii ERTm1
# Experiment: progeny production relative to DMSO uninfected control; higher = more progeny despite microsporidia infection (inhibition of infection with low host toxicity)
# Settings: infection time 6 days; 40 µM
# Procedure: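 Bleach-synchronised C. elegans N2 L1 larvae (100 per well) were grown in 96-well plates in K-medium with 5x E. coli OP50 and 15,000 N. parisii spores/uL, plus Pandemic Response Box compound at 100 uM or 40 uM (1% DMSO), for 6 days at 21 C with shaking. Worms were stained with Rose Bengal, scanned on a flatbed scanner and counted with WorMachine. Progeny production is given as % of the DMSO uninfected control (triplicate wells), so higher values mean the compound restores progeny despite infection.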
row,SMILES,progeny production
1,O=C(O)C(Cc1c[nH]c2ccccc12)N1C(=O)c2ccccc2C1=O (stereo not given),6.93 ± 1.2%
2,COc1ccc(NC(=O)CC2Sc3ncnn3C2=O)cc1 (stereo not given),8.48 ± 3.4%
3,COc1c(NC(=O)[C@H]2CC[C@@H](COc3ccc([N+](=O)[O-])cc3)CC2)c(F)cc2c(=O)c(C(=O)O)cn(C3CC3)c12,4.64 ± 2.9%
4,Nc1nc(Nc2ccc3nc(-c4ccc(F)cc4)cc(N)c3c2)cc(-c2ccccc2)n1,3.92 ± 1.1%
5,O=[N+]([O-])c1cn(Cc2nc(O)nc(O)c2Br)cn1,8.41 ± 4.5%
6,COc1ccc(SC(=O)N[C@H](CCC(=O)O)C(=O)O)cc1,9.06 ± 7.1%
7,COc1ccc(C2CNC(=O)C2)cc1OC1CCCC1 (stereo not given),4.65 ± 2.2%
8,OCCCCn1cnc2c(O)nc(NCc3ccc(Cl)c(Cl)c3)nc21,4.76 ± 1.4%
9,O=c1ccc2ncc(=O)n3c2n1CC3CN1CCC(NCc2cc3c(cn2)OCCC3)CC1 (stereo not given),2.13 ± 0.25%
10,CCc1cc(Cc2cnc(N)nc2N)cc2c1N(C)CCC2C (stereo not given),11.7 ± 8.4%
11,CC1(C)Cc2c(C#N)c(SCCc3ccccc3)nc(N3CCOCC3)c2CO1,3.65 ± 0.7%
12,O=c1[nH]cnc2c1ncn2[C@H]1CC[C@@H](CO)O1,6.61 ± 0.81%
13,OC(Cn1cncn1)(Cn1cncn1)c1ccc(F)cc1F,3.82 ± 1.7%
14,Cc1cc(C)n2nc(C(=O)NS(=O)(=O)c3c(C)cccc3OC(F)(F)F)nc2n1,9.33 ± 0.97%
15,NC(=O)c1nccn([C@@H]2O[C@H](CO)[C@@H](O)[C@H]2O)c1=O,6.9 ± 2.3%
16,Cn1cncc1[C@@](N)(c1ccc(Cl)cc1)c1ccc2c(c1)c(-c1cccc(Cl)c1)cc(=O)n2C,2.71 ± 0.38%
17,[N-]=[N+]=N[C@H]1C[C@H](n2ccc(=O)[nH]c2=O)O[C@@H]1CO,4.8 ± 1.5%
18,CC(C)Nc1nc2cc(Cl)c(Cl)cc2n1[C@H]1O[C@@H](CO)[C@H](O)[C@@H]1O,3.85 ± 0.59%
19,O=C1c2cccc3cccc(c23)C(=O)N1CC1CO1 (stereo not given),7.39 ± 4.7%
20,Cc1[nH]c2ccccc2c1CC(=O)N[C@@H](Cc1ccccc1)C(=O)N(C)c1ccccc1,4.28 ± 2.4%

# Same assay, conditions: infection time 6 days; 100 µM
row,SMILES,progeny production
1,O=C(O)C(Cc1c[nH]c2ccccc12)N1C(=O)c2ccccc2C1=O (stereo not given),9.79 ± 1.2%
2,COc1ccc(NC(=O)CC2Sc3ncnn3C2=O)cc1 (stereo not given),14.8 ± 8.1%
3,COc1c(NC(=O)[C@H]2CC[C@@H](COc3ccc([N+](=O)[O-])cc3)CC2)c(F)cc2c(=O)c(C(=O)O)cn(C3CC3)c12,8.01 ± 7.4%
4,Nc1nc(Nc2ccc3nc(-c4ccc(F)cc4)cc(N)c3c2)cc(-c2ccccc2)n1,7.7 ± 7.8%
5,O=[N+]([O-])c1cn(Cc2nc(O)nc(O)c2Br)cn1,8.29 ± 4.9%
6,COc1ccc(SC(=O)N[C@H](CCC(=O)O)C(=O)O)cc1,11.3 ± 0.6%
7,COc1ccc(C2CNC(=O)C2)cc1OC1CCCC1 (stereo not given),11.2 ± 9.9%
8,OCCCCn1cnc2c(O)nc(NCc3ccc(Cl)c(Cl)c3)nc21,10.6 ± 7.9%
9,O=c1ccc2ncc(=O)n3c2n1CC3CN1CCC(NCc2cc3c(cn2)OCCC3)CC1 (stereo not given),18.2 ± 18%
10,CCc1cc(Cc2cnc(N)nc2N)cc2c1N(C)CCC2C (stereo not given),4.65 ± 0.53%
11,CC1(C)Cc2c(C#N)c(SCCc3ccccc3)nc(N3CCOCC3)c2CO1,18.8 ± 15%
12,O=c1[nH]cnc2c1ncn2[C@H]1CC[C@@H](CO)O1,9.85 ± 7.2%
13,OC(Cn1cncn1)(Cn1cncn1)c1ccc(F)cc1F,22 ± 18%
14,Cc1cc(C)n2nc(C(=O)NS(=O)(=O)c3c(C)cccc3OC(F)(F)F)nc2n1,5.89 ± 3.9%
15,NC(=O)c1nccn([C@@H]2O[C@H](CO)[C@@H](O)[C@H]2O)c1=O,10.3 ± 7.2%
16,Cn1cncc1[C@@](N)(c1ccc(Cl)cc1)c1ccc2c(c1)c(-c1cccc(Cl)c1)cc(=O)n2C,8.73 ± 2.4%
17,[N-]=[N+]=N[C@H]1C[C@H](n2ccc(=O)[nH]c2=O)O[C@@H]1CO,11.5 ± 5.3%
18,CC(C)Nc1nc2cc(Cl)c(Cl)cc2n1[C@H]1O[C@@H](CO)[C@H](O)[C@@H]1O,9.08 ± 2.1%
19,O=C1c2cccc3cccc(c23)C(=O)N1CC1CO1 (stereo not given),44.9 ± 30%
20,Cc1[nH]c2ccccc2c1CC(=O)N[C@@H](Cc1ccccc1)C(=O)N(C)c1ccccc1,17.6 ± 9.7%
